# Laboratory results reported in PubChem BioAssay.
# “And” between values parts separate entries of the source, which are not always exact repeats. Identical values can stand only once. Records with an inconclusive call do not appear. For part of these data: Potency and affinity values are given separately. The source made the active and inactive calls. Unless noted, how the calls were made is not given here.
# Experiments:
# [1] = rescue of polyQ-huntingtin neuronal dysfunction in worms, whole organism, C. elegans mechanosensory neurons, N-terminal huntingtin (AID 1599); conditions: touch response, stronger effect = higher value
# [2] = reducers of polyQ inclusions in PC12 cells, cell-based, NGF-treated PC12, GFPQ80 (AID 1614); conditions: PC12 NGF-treated GFP-polyQ80 inclusion reduction;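 further: lower means fewer inclusions and 0 means no inclusions at all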
# [3] = suppressors of polyglutamine aggregation in yeast, 75Q-TubH (AID 1616); conditions: S. cerevisiae 75Q-TubH polyglutamine aggregation suppression; stronger effect = higher value
# [4] = hESC survival regulators, cell-based (AID 493140); conditions: human embryonic stem cell survival screen; stronger effect = higher value;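 further: cells exposed to compounds for four days before counting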
# [5] = tested on: Hepatitis C virus NS3 helicase; experiment: HCV NS3 helicase inhibitors, primary screen, biochemical, fluorescence polarization, LOPAC1280 library (AID 687035; in the data active means inhibition above about 37%); conditions: Purified HCV NS3 helicase, Cy5-dT15 ssDNA binding fluorescence polarization; stronger effect = higher value; concentration not given here
# [6] = Cy5 fluorescence quenching or enhancement artefacts, artefact control for HCV NS3 helicase inhibitor project, biochemical, LOPAC1280 (AID 687037); conditions: Cy5-DNA-NS3h complex fluorescence interference counterscreen
# [7] = growth inhibition of DIPG glioma cells, dose response, cell-based, SU-DIPG-XVII, MIPE5.0, CellTiter-Glo, qHTS (AID 1347060; cut-off not given, nearly all actives have AC50 up to about 26 µM;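 on AC50: cells exposed to compound for 48 hours before viability readout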); conditions: SU-DIPG-XVII viability, CellTiter-Glo ATP luminescence
# [8] = growth inhibition of DIPG glioma cells, dose response, cell-based, JHH-DIPG-1, MIPE4.0, CellTiter-Glo, qHTS (AID 1347062; cut-off not given, nearly all actives have AC50 up to about 27 µM;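 on AC50: cells exposed to compound for two days before readout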); conditions: JHH-DIPG-1 viability, CellTiter-Glo ATP luminescence
# [9] = growth inhibition of DIPG glioma cells, dose response, cell-based, SU-DIPG-IV, MIPE4.0, CellTiter-Glo, qHTS (AID 1347063; cut-off not given, nearly all actives have AC50 up to about 30 µM;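 further: compound exposure lasted 48 hours before the viability readout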); conditions: SU-DIPG-IV viability, CellTiter-Glo ATP luminescence
# [10] = viability loss in pontine glioma line – cell-based, SU-DIPG-XXV, MIPE5.0, CellTiter-Glo, qHTS, dose response (AID 1347065; cut-off not given, nearly all actives have AC50 up to about 26 µM;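 further: cells exposed to compound for 48 hours before ATP readout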); conditions: CellTiter-Glo ATP luminescence
# [11] = JHH-DIPG-1 glioma cell viability, MIPE5.0 library, CellTiter-Glo luminescence, qHTS (AID 1347067; cut-off not given, nearly all actives have AC50 up to about 26 µM;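 further: cells exposed to compound for 48 hours before readout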); conditions: JHH-DIPG-1 glioma viability, CellTiter-Glo ATP luminescence
# [12] = phospholipid biosynthesis inhibitors in animal cells, primary screen, cell-based, LOPAC library, screen 4 (AID 1347384); conditions: phospholipid biosynthesis inhibition screen, at 10 µM
# [13] = SU-DIPG-VI glioma cell viability, MIPE4.0 library, CellTiter-Glo luminescence, qHTS (AID 1347066; cut-off not given, nearly all actives have AC50 up to about 30 µM;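 further: cells exposed to compound for 48 hours before readout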); conditions: CellTiter-Glo ATP luminescence
# [14] = SU-DIPG-XXV glioma cell viability, MIPE5.0 library, qHTS (AID 1347068; cut-off not given, nearly all actives have IC50 up to about 30 µM)
# [15] = growth inhibition of DIPG glioma cells, dose response, cell-based, SU-DIPG-XIII, MIPE4.0, CellTiter-Glo, qHTS (AID 1347061; cut-off not given, nearly all actives have AC50 up to about 37 µM;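 further: cells exposed to compound for 48 hours before readout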); conditions: SU-DIPG-XIII viability, CellTiter-Glo ATP luminescence
# [16] = LFS_MB_1R medulloblastoma cell growth inhibition, synergistic combos for chromothripsis tumors, cisplatin or BGB combos (AID 1671452; in the data active means inhibition above about 80%;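 further: cells exposed for 96 hours before readout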); conditions: LFS_MB_1R medulloblastoma cells, stronger effect = higher value
# [17] = MDA-MB-436 breast carcinoma cell growth inhibition, synergistic combos for chromothripsis tumors, BGB or cisplatin combos (AID 1671458); conditions: MDA-MB-436 breast carcinoma growth inhibition, drug combinations, stronger effect = higher value;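 further: cells exposed for 96 hours; 0% = vehicle DMSO and 100% = killing by high DMSO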
# [18] = growth inhibition of BT084 medulloblastoma cells, cell-based, ICGC_MB145, cisplatin and BGB IC40 combos (AID 1671461; in the data active means inhibition above about 80%;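 further: cells exposed to drugs for 96 hours; 0% = vehicle DMSO and 100% = high DMSO full killing control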); conditions: drug combinations, stronger effect = higher value
# [19] = growth inhibition of RCMB18 medulloblastoma cells, cell-based, cisplatin and BGB IC40 combos (AID 1671462; in the data active means inhibition above about 80%;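 further: cells exposed to compound for four days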); conditions: stronger effect = higher value
# [20] = growth inhibition of CRL1545 osteosarcoma cells, cell-based, cisplatin and BGB IC20 combos (AID 1671464; in the data active means inhibition above about 80%;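 further: cells exposed to compound for 96 hours before readout; 0% = vehicle DMSO and 100% = high DMSO killing control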); conditions: stronger effect = higher value
# [21] = measured here: combination with BGB IC40, at 0.05 µM
# [22] = measured here: combination with cisplatin, at 0.5 µM
# [23] = measured here: combination with cisplatin, at 5 µM
# [24] = measured here: BGB combination, at 0.5 µM
# [25] = measured here: BGB combination, at 5 µM
# [26] = measured here: cisplatin combination, at 0.5 µM
# [27] = measured here: cisplatin combination, at 5 µM
# [28] = cisplatin combination, at 0.5 µM
# [29] = measured here: BGB IC40 combination 0.05 uM, at 0.05 µM
# [30] = measured here: BGB IC40 combination, at 0.05 µM
# [31] = measured here: with BGB IC20 combination, at 0.5 µM
# [32] = measured here: with cisplatin IC20 combination, at 0.5 µM
structure (smiles),measurement,setting,value
COc1ccc(OC)c(C(O)CNC(=O)CN)c1 (stereo not drawn),rescue above control,[1],-4.55
same,inclusion score,[2],2
same,aggregation suppression score,[3],1.16
same,survival,[4],18.8 (inactive)
COC1=CC(=O)C[C@@H](C)[C@]12Oc1c(Cl)c(OC)cc(OC)c1C2=O,rescue above control,[1],-5.31
same,inclusion score,[2],2
same,aggregation suppression score,[3],1.07
Nc1ncn([C@@H]2O[C@H](CO)[C@@H](O)[C@H]2O)c(=O)n1,rescue above control,[1],17.7
same,aggregation suppression score,[3],1.25
same,inhibition,[5],-1% (inactive)
same,fluorescence ratio (interference),[6],0.9 (inactive)
same,AC50,[7],1.48 µM (active)
same,AC50,[8],2.96 µM (active)
same,AC50,[9],0.935 µM (active)
same,AC50,[10],2.09 µM (active)
same,AC50,[11],7.42 µM (active)
same,outcome,[12],inactive
CN(CCOc1ccc(CC2SC(=O)NC2=O)cc1)c1ccccn1 (stereo not drawn),outcome,[7],inactive
same,outcome,[8],inactive
same,outcome,[9],inactive
same,outcome,[10],inactive
same,outcome,[13],inactive
same,outcome,[11],inactive
same,outcome,[14],inactive
O=c1[nH]cc(F)c(=O)[nH]1,rescue above control,[1],-13.1
same,inclusion score,[2],2
same,aggregation suppression score,[3],0.203
same,inhibition,[5],-1% (inactive)
same,fluorescence ratio (interference),[6],1 (inactive)
same,outcome,[15],inactive
same,outcome,[8],inactive
same,outcome,[10],inactive
same,outcome,[13],inactive
same,outcome,[11],inactive
same,outcome,[14],inactive
same,outcome,[12],inactive
same,inhibition,[16]; at 0.5 µM,-23.7% (inactive)
same,inhibition,[16]; [21],-2.27%
same,inhibition,[16]; [22],11.9%
same,inhibition,[16]; [23],-15.5%
same,inhibition,[17]; at 0.5 µM,-17.3% (inactive)
same,inhibition,[17]; [24],-27.5%
same,inhibition,[17]; [25],-5.42%
same,inhibition,[17]; [26],-20.4%
same,inhibition,[17]; [27],36.2%
same,inhibition,[18]; at 0.5 µM,-4.41% (inactive)
same,inhibition,[18]; [28],-0.838%
same,inhibition,"[18]; cisplatin combination, at 5 µM",-20.1%
same,inhibition,[18]; [29],2.5%
same,inhibition,"[18]; single agent, at 5 µM",-0.674%
same,inhibition,[19]; at 0.5 µM,3% (inactive)
same,inhibition,"[19]; cisplatin combo, at 5 µM",11.8%
same,inhibition,[19]; [30],-17.4%
same,inhibition,[19]; [22],13.9%
same,inhibition,"[19]; single agent, at 5 µM",7.41%
same,inhibition,[20]; at 0.5 µM,-41.5% (inactive)
same,inhibition,[20]; [31],-0.875%
same,inhibition,[20]; [32],-61.8%
same,inhibition,"[20]; single agent, at 0.05 µM",-3.52%
same,inhibition,"[20]; single agent, at 5 µM",15.8%
CN(C)CCOC(c1ccc(Cl)cc1)c1ccccn1 (stereo not drawn),rescue above control,[1],-1.97
same,inclusion score,[2],2
same,aggregation suppression score,[3],1.21
same,survival,[4],2.92 (inactive)
CN(C)CCc1c[nH]c2ccc(C[C@H]3COC(=O)N3)cc12,outcome,[15],inactive
same,outcome,[8],inactive
same,outcome,[9],inactive
same,outcome,[13],inactive
CCc1cccc2c3c([nH]c12)C(CC)(CC(=O)O)OCC3 (stereo not drawn),rescue above control,[1],-7.42
same,inclusion score,[2],2
same,aggregation suppression score,[3],0.918
same,survival,[4],14.8 (inactive)
same,inhibition,[5],-3% (inactive)
same,fluorescence ratio (interference),[6],1 (inactive)
same,outcome,[15],inactive
same,outcome,[8],inactive
same,outcome,[9],inactive
same,outcome,[13],inactive
same,outcome,[12],inactive
OC(CCN1CCCC1)(c1ccccc1)C1CCCCC1 (stereo not drawn),rescue above control,[1],0.33
same,inclusion score,[2],2
same,aggregation suppression score,[3],1.66
same,survival,[4],7.33 (inactive)
Clc1ccc2c(c1)C(N1CCNCC1)=Nc1ccccc1O2,rescue above control,[1],6.68
same,aggregation suppression score,[3],1.13
same,inhibition,[5],-4% (inactive)
same,fluorescence ratio (interference),[6],1 (inactive)
same,outcome,[15],inactive
same,outcome,[8],inactive
same,outcome,[9],inactive
same,outcome,[13],inactive
same,outcome,[12],inactive
Cc1ccccc1C(OCCN(C)C)c1ccccc1 (stereo not drawn),rescue above control,[1],-6.28
same,inclusion score,[2],2
same,aggregation suppression score,[3],1.25
same,survival,[4],11.9 (inactive)
same,inhibition,[5],-2% (inactive)
same,fluorescence ratio (interference),[6],0.9 (inactive)
same,outcome,[15],inactive
same,outcome,[8],inactive
same,outcome,[9],inactive
same,outcome,[13],inactive
same,outcome,[12],inactive
CN1CCCC(n2nc(Cc3ccc(Cl)cc3)c3ccccc3c2=O)CC1 (stereo not drawn),AC50,[8],2.35 µM (active)
same,AC50,[9],6.62 µM (active)
C/C=C/C(=O)N(CC)c1ccccc1C,survival,[4],6.17 (inactive)
same,outcome,[7],inactive
same,outcome,[8],inactive
same,outcome,[13],inactive
same,outcome,[11],inactive
same,outcome,[14],inactive
CCCNCC(O)COc1ccccc1C(=O)CCc1ccccc1 (stereo not drawn),rescue above control,[1],2.07
same,inclusion score,[2],2
same,aggregation suppression score,[3],0.81
same,survival,[4],6.75 (inactive)
same,inhibition,[5],-1% (inactive)
same,fluorescence ratio (interference),[6],1 (inactive)
same,outcome,[7],inactive
same,outcome,[8],inactive
same,outcome,[13],inactive
same,outcome,[14],inactive
same,outcome,[12],inactive
COc1ccccc1OCC(O)COC(N)=O (stereo not drawn),rescue above control,[1],1.68
same,inclusion score,[2],2
same,aggregation suppression score,[3],1.52
same,survival,[4],33.1 (inactive)
same,outcome,[15],inactive
same,outcome,[8],inactive
same,outcome,[13],inactive
CCn1cc(C(=O)O)c(=O)c2cc(F)c(N3CCN(C)CC3)cc21,outcome,[7],inactive
same,outcome,[8],inactive
same,outcome,[9],inactive
same,outcome,[13],inactive
same,outcome,[14],inactive
same,inhibition,[16]; at 0.5 µM,-35.2% (inactive) and -9.17% (inactive)
same,inhibition,[16]; [21],-12.2% and -6.93%
same,inhibition,[16]; [22],-66.1% and -0.499%
same,inhibition,[16]; [23],-52.8% and 11.3%
same,inhibition,[17]; at 0.5 µM,-8.42% (inactive) and -1.21% (inactive)
same,inhibition,[17]; [24],-5.87% and 9.12%
same,inhibition,[17]; [25],-7.49% and 1.82%
same,inhibition,[17]; [26],-16.3% and -4.65%
same,inhibition,[17]; [27],-9.37% and -6.1%
same,inhibition,[18]; at 0.5 µM,-1.86% (inactive) and 3.84% (inactive)
same,inhibition,[18]; [28],-11.9% and -2.51%
same,inhibition,"[18]; cisplatin combination, at 5 µM",-69% and 6.95%
same,inhibition,[18]; [29],-0.823% and 30.3%
same,inhibition,"[18]; single agent, at 5 µM",-6.24% and -12.7%
same,inhibition,[19]; at 0.5 µM,-15.3% (inactive) and 13.4% (inactive)
same,inhibition,"[19]; cisplatin combo, at 5 µM",-13.1% and 21.2%
same,inhibition,[19]; [30],11.2% and 6.78%
same,inhibition,[19]; [22],-34.9% and 34.7%
same,inhibition,"[19]; single agent, at 5 µM",-30.4% and 4.8%
same,inhibition,[20]; at 0.5 µM,-40.9% (inactive) and -9.39% (inactive)
same,inhibition,[20]; [31],-21.3% and -8%
same,inhibition,[20]; [32],-50.7% and -12.6%
same,inhibition,"[20]; single agent, at 0.05 µM",3.45% and -1.09%
same,inhibition,"[20]; single agent, at 5 µM",-27.1% and 1.32%
Cc1ccc(C)c(OCCCC(C)(C)C(=O)O)c1,rescue above control,[1],6.5
same,inclusion score,[2],2
same,aggregation suppression score,[3],-0.02
same,survival,[4],20.8 (inactive)
same,outcome,[7],inactive
same,outcome,[9],inactive
same,outcome,[10],inactive
same,outcome,[13],inactive
same,outcome,[11],inactive
same,outcome,[14],inactive
